Among all 340,000 compounds or so, about 2,100 (0.62%) were called active.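 How the source made its calls: active means first-screen hits whose inhibition reached a set limit at any dose in the follow-up dose series; inconclusive means inhibition above the set first-screen limit but never retested; inactive means the rest.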 Not all results are given here. Potency and affinity values are given separately.
target: Rac GTPase-activating protein 1 (Homo sapiens) (UniProt Q9H0H5); experiment: blockers of MgcRacGAP-driven Rac1 GTP hydrolysis – biochemical, ADP Hunter fluorescence, primary and confirmatory, confirmation (AID 624330); conditions: MgcRacGAP-stimulated Rac1 GTP hydrolysis, at 30 µM, active compounds read high, GST-tagged Rac1 F28L mutant substrate;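 further: fluorescence reports GDP produced by GAP-driven GTP hydrolysis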
Sequence (Q9H0H5 whole entry, looked up): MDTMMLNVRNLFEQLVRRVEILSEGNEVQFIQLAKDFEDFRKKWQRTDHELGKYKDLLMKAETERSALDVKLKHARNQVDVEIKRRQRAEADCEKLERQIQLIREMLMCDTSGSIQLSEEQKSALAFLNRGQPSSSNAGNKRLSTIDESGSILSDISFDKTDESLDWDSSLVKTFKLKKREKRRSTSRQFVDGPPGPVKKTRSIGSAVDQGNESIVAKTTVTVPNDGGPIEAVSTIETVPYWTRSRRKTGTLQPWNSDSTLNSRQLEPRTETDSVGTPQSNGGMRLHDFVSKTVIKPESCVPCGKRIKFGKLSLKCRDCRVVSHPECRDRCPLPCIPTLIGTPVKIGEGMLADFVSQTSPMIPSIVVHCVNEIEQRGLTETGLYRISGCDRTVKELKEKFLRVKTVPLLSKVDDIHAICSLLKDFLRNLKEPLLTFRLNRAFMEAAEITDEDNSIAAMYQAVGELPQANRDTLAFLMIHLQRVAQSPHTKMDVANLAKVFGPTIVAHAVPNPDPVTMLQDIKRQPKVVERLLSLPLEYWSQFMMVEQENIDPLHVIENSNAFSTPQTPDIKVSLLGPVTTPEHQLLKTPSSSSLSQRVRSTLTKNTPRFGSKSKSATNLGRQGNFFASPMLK

inhibition, inactive:
CCOC(=O)c1sc(C)c2c1NC1(CCCCCC1)NC2=O 1.2%, COc1cccc(/C=N/NC(=O)c2cnccn2)c1 8.84%, COc1ccc(/C=N/NC(=O)c2cccnc2)cc1O 28.2%, COc1cc(OC)c(OC)cc1/C=N/NC(=O)c1cnccn1 9.21%, COc1cc(/C=N/NC(=O)c2cnccn2)cc(OC)c1OC 3.55%, CSc1ccccc1NC(=O)CN1CCN(c2ccccn2)CC1 6.87%, COc1ccc2nc(C)cc(N/N=C/c3ccccc3)c2c1 19.7%, COc1ccccc1/C=N/Nc1cc(C)nc2ccc(C)cc12 14.4%, Cc1ccc2nc(C)cc(N/N=C/c3ccccc3O)c2c1 9.12%, COc1ccc2nc(C)cc(N/N=C/c3ccc(F)cc3)c2c1 13.3%, COc1ccc(OC)c(S(=O)(=O)N2CCC3(CC2)CC(=O)c2ccccc2O3)c1 8.64%, O=C(Nc1ccc(C(=O)O)cc1)/C(=C\c1ccc2c(c1)OCO2)NC(=O)c1ccccc1 -1.61%, O=C(COC(=O)c1ccc([N+](=O)[O-])o1)Nc1ccc(N2CCOCC2)cc1 10.6%, C/C(=N\N(c1ccccc1)c1ccccc1)c1ccc(N)cc1 18.1%, O=C(O)c1ccc(N(c2ccccc2)c2ccccc2)cc1 6.47%, O=C(CSc1nc2ccc(NC(=O)CSc3nnnn3-c3ccccc3)cc2s1)Nc1ccccc1 2.46%, CN(C)c1ccc(C(=O)N2CCCC2)cc1 3.64%, CN(C)c1ccc(C(=O)NN2C(=O)c3ccccc3C2=O)cc1 8.64%, C[C@@H]1CN([C@@H](C)CO)C(=O)c2cc(Br)cnc2O[C@H]1CN(C)C(=O)c1ccc2c(c1)OCO2 13.5%, Cc1cccc(NC(=O)CCCN=C2NS(=O)(=O)c3ccccc32)c1C -1.68%, CN(c1ccccc1)c1ccc(/C=N/NC(=O)CC#N)cc1 10.3%, Cc1ccc(N=Cc2ccc(N(C)C)cc2)cc1 3.33%, CN(C)c1ccc(C=Nc2ccccc2)cc1 0.89%, CCOc1ccc(/C=N/O)cc1 5.7%, CCN(CC)c1ccc(/C=N/NC(=O)C(O)c2ccccc2)cc1 (centres undefined) 9.04%, CCN(CC)c1ccc(C=N/C(C#N)=C(\N)C#N)cc1 6.79%, CCN(CC)c1ccc(/C=N/NC(=O)CC(C)C)cc1 5.15%, NC(=S)N/N=C/c1ccccc1 11.7%, Cc1ccc(SCC(=O)n2nc(C)cc2C)cc1 3.7%, CSc1nc(NS(=O)(=O)c2ccc(F)cc2F)nn1C 6.35%, Cc1ccc(S(=O)(=O)N2CCN(C(=O)Cn3nc(C)c([N+](=O)[O-])c3C)CC2)cc1 6.68%, CC(C)Cn1c(N)c(C(=O)COC(=O)COc2cccc(C(F)(F)F)c2)c(=O)n(C)c1=O 6.32%, COC1CC(C)NC(=S)N1 (centres undefined) 12.9%, O=C(Cn1nnc2ccccc21)N/N=C/c1ccco1 10.9%, COc1ccc(NC(=O)c2ccc3c(c2)C(=O)N(CC2CCCO2)C3=O)cc1O (centres undefined) 0.29%, O=C(CSc1nnc(-c2ccco2)n1Cc1ccccc1)NCc1ccccc1 5.14%, O=C(CSc1nnc(-c2ccco2)n1Cc1ccccc1)c1ccccc1 13.1%, O=C(NN=Cc1ccc2c(c1)CCC2)c1ccccc1[N+](=O)[O-] 6.28%, Cc1cc(C)nc(N2N=C(CSc3ccc(Cl)cc3)CC2=O)n1 3.87%, COc1cccc(C(=O)NNC(=O)Cc2csc(N)n2)c1 10.7%, CCn1c(SCC(=O)c2[nH]c(C)c(C(C)=O)c2C)nnc1-c1ccccc1 11.9%, COc1ccc2cc(CN(C)C(=O)CN3C(=O)NC4(CCCC4)C3=O)ccc2c1 20.2%, COc1ccccc1CC(=O)Nc1cc2oc3ccccc3c2cc1OC 1.63%, CNC(=S)Nc1cc2oc3ccccc3c2cc1OC 13.3%, CCCNC(=S)Nc1cc2oc3ccccc3c2cc1OC 7.43%, COc1cc2c(cc1NC(=O)CCC(=O)O)oc1ccccc12 17.1%, NS(=O)(=O)c1ccc(CCNC(=O)c2ccc(Cl)nc2)cc1 4.85%, COC(=O)C[C@@H]1C[C@@H]2c3cc(NC(=O)NC4CCCCC4)ccc3O[C@@H]2[C@H](CO)O1 0.31%, CC(=O)c1ccc(N2CCN(C(=O)c3ccc(-c4ccccc4)cc3)CC2)cc1 6.62%, CN1c2cccc3cccc(c23)N(C)C1(C)C 17.8%, CN1c2cccc3cccc(c23)N(C)C1c1cccs1 29.9%, Cc1[nH]c2ccc(-c3n[nH]c(=S)n3Cc3ccccc3)cc2c1C 10.2%, c1ccc(-c2csc(NNC3=NCCCCC3)n2)cc1 -65.3%, COc1ccc(CNC(=O)c2ccc[nH]2)cc1Cl -1.95%, COc1cc(-c2n[nH]c(=S)n2-c2ccccc2C(F)(F)F)cc(OC)c1OC 0.91%, CCn1c(C)nc2cc(C(=O)N/N=C/c3ccccc3C)ccc21 4.28%, CCn1c(C)nc2cc(C(=O)N/N=C/c3ccc(N4CCOCC4)cc3)ccc21 9.18%, CCn1c(C)nc2cc(C(=O)N/N=C/c3cccc(OC)c3O)ccc21 15%, CCn1c(C)nc2cc(C(=O)NN=Cc3ccc([N+](=O)[O-])cc3)ccc21 8.03%, CCn1c(C)nc2cc(C(=O)N/N=C/c3ccc(O)c(O)c3O)ccc21 -97%, CCn1c(C)nc2cc(C(=O)N/N=C/c3ccccc3)ccc21 12.6%, O=C(O)CCCN1C(=O)c2ccc(Oc3cccc([N+](=O)[O-])c3)cc2C1=O 1.11%, Cc1ccc(OCC(=O)NNC(=O)c2ccco2)c(C)c1 8.22%, O=C(O)[C@H](CSCc1ccccc1)NS(=O)(=O)c1ccc(F)cc1 9.02%, CCCCn1c(SCC(=O)c2ccccc2)nc2ccsc2c1=O 9.24%, CCCCn1c(SCC(=O)Nc2cc(C)[nH]n2)nc2ccsc2c1=O 9.99%, C=CCn1c(SCC(=O)NC2CC2)nc2sc(CC)cc2c1=O 2.06%, C=CCn1c(SCC(=O)Nc2cc(C)on2)nc2sc(CC)cc2c1=O -5.28%, CN(Cc1ccccc1)C(=O)COC(=O)/C=C/c1ccco1 7.88%, Cc1ccc(NC(=O)Cn2nc(C(=O)O)c3ccccc3c2=O)cc1S(=O)(=O)N1CCOCC1 5.1%, COc1ccc2c(C)cc3nncn3c2c1 5.43%, COc1ccc2c(C)cc3nnnn3c2c1 7.23%, Nc1ccn([C@@H]2O[C@H](COS(=O)(=O)O)[C@@H](O)[C@H]2O)c(=O)n1 9.68%, COCC(C)NCc1cccc(C)c1 (centres undefined) 5.01%, COc1cccc(CNCc2cccc(Br)c2)c1OC 24.4%, COc1ccccc1CNCc1ccc(OC)c(OC)c1OC 20.1%, COCC(C)NCc1cc(Br)ccc1OC (centres undefined) 26.2%, COc1cc(CNCc2cccc(OC)c2OC)cc(OC)c1 20.9%, COc1cccc(CNCc2ccccn2)c1OC 8.4%, N#CCCn1cc(C(=O)Nc2ccc(C(=O)O)cc2)c(-c2ccc([N+](=O)[O-])cc2)n1 5.44%, O=C(C(=O)c1ccc(O)cc1)c1ccccc1 3.36%, O=C1Cn2c(nc3ccccc32)-c2ccccc2N1 1.15%, CCCCc1ccc(S(=O)(=O)NCCCN2CCCC2=O)cc1 6.42%, Cc1ccc(Cn2c(CCNc3nc(-c4ccc(Cl)c([N+](=O)[O-])c4)cs3)nc3cc(Cl)c(Cl)cc32)cc1 7.46%, CC(C)(C)OC(=O)C[C@H]1C/C=C\C[C@@H](CC(=O)N[C@@H](CO)Cc2ccccc2)C(=O)NC[C@H](c2ccccc2)OC1=O 2.19%, Cc1cn(C2CC(OC(=O)C(C)C)C(CO)O2)c(=O)[nH]c1=O (centres undefined) 6.43%, O=c1[nH]cn[nH]1 0.25%, CC(CCN(C)C)OC(=O)c1ccc(C(C)c2ccccc2)o1 (centres undefined) 1.78%, Brc1ccc2c(c1)OCCOCCOCCOCCOCCOCCO2 0.25%, Oc1c(Br)cc(Br)cc1C=Nc1ccc2c(c1)OCO2 15.4%, Brc1ccc2c(c1)OCCOCCOCCOCCOCCO2 8.26%, Oc1c(Cl)cc(Cl)cc1C=Nc1ccc2c(c1)OCCO2 4.97%, O=S(=O)(c1ccc(SCc2cccc(Cl)c2)nc1)N1CCCC1 2.55%, CC(=O)c1cccc(OC(=O)C2=CC=CN3CCS(=O)(=O)N=C23)c1 7.32%, COc1ccc2c(c1)c1nc3ccccc3nc1n2Cc1ccc(OC)c(OC)c1 8.38%, COc1cccc(CN(C)C(=O)Nc2cccc(C(F)(F)F)c2)c1OC -4.29%, Brc1ccc(OCc2nnc3n2CCC3)cc1 5.52%, O=C(COc1cccnc1[N+](=O)[O-])N1CCc2ccccc21 0.83%, CCN(CC)c1ccc(-c2c(C#N)c(N)nc(OC)c2C#N)cc1 -1.06%

From PubChem BioAssay AID624330 (Southern Research Specialized Biocontainment Screening …, 2012)
